# Measured values reported in PMC7862700, “An all-to-all approach to the identification of sequence-specific readers for epigenetic DNA modifications on cytosine”.
# Tests used:
# Experiment in all cases: DAPPL (digital affinity profiling via proximity ligation, sequencing); 10 mM Tris-HCl pH 7.5, 50 mM NaCl, 1 mM DTT, 4% glycerol, room temperature, 30 min; GST-TFs on glutathione beads, 16-mer random dsDNA library, 0.1% formaldehyde crosslink after washing; high values mean tight binding
# FLI1 = target: T1, FLI1 (Homo sapiens, UniProt Q01543 1-452); conditions: protein: recombinant; tags: N-terminal GST; dsDNA, one strand shown
# T1 sequence: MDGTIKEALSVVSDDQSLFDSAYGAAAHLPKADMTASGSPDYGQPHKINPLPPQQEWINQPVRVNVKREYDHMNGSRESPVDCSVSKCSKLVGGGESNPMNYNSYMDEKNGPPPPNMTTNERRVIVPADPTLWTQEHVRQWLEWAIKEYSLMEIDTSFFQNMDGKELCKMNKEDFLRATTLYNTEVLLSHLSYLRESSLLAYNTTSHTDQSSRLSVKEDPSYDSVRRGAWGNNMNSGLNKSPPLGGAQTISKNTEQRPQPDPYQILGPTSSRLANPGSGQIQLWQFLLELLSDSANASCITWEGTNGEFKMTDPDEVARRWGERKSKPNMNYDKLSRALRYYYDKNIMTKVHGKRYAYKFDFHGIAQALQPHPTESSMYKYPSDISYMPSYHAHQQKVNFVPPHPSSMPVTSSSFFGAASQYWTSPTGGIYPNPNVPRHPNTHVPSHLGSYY
# Summary of the method: (§1)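 After expression in yeast as GST fusions, human transcription factors were bound to glutathione beads, DNA-barcoded and mixed with a tag-only sample. The pools were incubated with 200 nmole of a 16-mer random double-stranded DNA library in Tris/NaCl/DTT/glycerol buffer (30 min, room temperature), washed and crosslinked with 0.1% formaldehyde. Proximity ligation with BsaI/T4 ligase ran for 1 h at 37 °C, before PCR amplification and sequencing on an Illumina NextSeq500. Binding signal is a hexamer's read frequency for a factor divided by its frequency for the tag-only sample.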
# ELK1 = target: T2, ELK1 (Homo sapiens, UniProt P19419 1-428); conditions: protein: recombinant; tags: N-terminal GST; dsDNA, one strand shown
# T2 sequence: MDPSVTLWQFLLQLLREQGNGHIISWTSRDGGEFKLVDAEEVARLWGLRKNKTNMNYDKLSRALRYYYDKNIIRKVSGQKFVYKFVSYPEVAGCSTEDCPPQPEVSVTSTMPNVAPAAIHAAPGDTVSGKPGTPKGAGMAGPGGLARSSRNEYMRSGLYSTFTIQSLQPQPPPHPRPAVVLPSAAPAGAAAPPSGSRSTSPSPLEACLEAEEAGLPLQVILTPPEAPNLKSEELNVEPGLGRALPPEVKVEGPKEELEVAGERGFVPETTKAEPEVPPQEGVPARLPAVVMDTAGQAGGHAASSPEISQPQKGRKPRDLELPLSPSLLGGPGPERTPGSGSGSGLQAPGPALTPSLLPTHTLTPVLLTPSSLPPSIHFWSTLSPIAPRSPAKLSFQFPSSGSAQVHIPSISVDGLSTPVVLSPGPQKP
# Summary of the method: as §1
# GABPA = target: T3, GABPA (Homo sapiens, UniProt Q06546 1-454); conditions: protein: recombinant; tags: N-terminal GST; dsDNA, one strand shown
# T3 sequence: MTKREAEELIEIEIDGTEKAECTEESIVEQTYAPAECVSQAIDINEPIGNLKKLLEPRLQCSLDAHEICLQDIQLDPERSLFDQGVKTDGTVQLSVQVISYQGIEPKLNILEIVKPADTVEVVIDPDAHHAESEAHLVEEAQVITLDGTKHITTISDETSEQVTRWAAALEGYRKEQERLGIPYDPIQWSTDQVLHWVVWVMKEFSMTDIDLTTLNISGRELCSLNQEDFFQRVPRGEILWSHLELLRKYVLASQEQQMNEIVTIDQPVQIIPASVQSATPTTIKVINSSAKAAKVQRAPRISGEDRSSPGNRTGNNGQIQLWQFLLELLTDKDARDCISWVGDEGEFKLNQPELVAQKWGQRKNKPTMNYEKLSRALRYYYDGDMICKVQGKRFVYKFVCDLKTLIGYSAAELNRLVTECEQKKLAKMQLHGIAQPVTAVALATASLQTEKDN
# Summary of the method: as §1
# ERG = target: T4, ERG (Homo sapiens, UniProt P11308 1-479); conditions: protein: recombinant; tags: N-terminal GST; dsDNA, one strand shown
# T4 sequence: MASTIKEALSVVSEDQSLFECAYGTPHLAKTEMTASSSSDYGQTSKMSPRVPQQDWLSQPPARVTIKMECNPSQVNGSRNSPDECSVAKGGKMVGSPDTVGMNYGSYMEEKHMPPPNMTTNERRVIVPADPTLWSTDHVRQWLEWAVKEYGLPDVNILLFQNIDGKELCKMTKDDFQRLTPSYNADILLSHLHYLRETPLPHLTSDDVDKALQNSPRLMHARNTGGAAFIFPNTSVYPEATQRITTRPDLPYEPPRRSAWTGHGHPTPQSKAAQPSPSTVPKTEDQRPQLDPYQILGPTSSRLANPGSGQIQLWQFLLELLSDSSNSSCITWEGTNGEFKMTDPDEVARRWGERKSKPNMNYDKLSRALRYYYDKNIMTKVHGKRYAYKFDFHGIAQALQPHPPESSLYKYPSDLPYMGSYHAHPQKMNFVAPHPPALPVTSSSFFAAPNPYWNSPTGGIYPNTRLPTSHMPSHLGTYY
# Summary of the method: as §1
# ELF1 = ELF1 (Homo sapiens, UniProt P32519 1-619); conditions: protein: recombinant; tags: N-terminal GST; dsDNA, one strand shown
# Chain of ELF1 (P32519 whole entry): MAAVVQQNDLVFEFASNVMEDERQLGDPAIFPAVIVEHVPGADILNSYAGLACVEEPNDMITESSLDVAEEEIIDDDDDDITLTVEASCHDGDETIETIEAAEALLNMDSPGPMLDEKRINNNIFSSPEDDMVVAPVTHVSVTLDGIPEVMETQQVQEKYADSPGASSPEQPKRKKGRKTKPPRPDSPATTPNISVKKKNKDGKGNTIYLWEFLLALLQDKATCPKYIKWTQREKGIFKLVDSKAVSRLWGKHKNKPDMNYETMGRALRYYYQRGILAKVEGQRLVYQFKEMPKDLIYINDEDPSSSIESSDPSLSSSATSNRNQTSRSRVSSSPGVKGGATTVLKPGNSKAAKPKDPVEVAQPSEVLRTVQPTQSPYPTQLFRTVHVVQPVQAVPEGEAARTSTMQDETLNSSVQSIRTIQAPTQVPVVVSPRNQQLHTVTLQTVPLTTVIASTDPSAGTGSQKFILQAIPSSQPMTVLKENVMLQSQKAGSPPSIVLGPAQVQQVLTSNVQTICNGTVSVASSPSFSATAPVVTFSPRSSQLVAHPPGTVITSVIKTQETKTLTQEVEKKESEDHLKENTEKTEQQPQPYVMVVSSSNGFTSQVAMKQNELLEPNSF
# Summary of the method: as §1
# EHF = target: T5, EHF (Homo sapiens, UniProt Q9NZC4 1-300); conditions: protein: recombinant; tags: N-terminal GST; dsDNA, one strand shown
# T5 sequence: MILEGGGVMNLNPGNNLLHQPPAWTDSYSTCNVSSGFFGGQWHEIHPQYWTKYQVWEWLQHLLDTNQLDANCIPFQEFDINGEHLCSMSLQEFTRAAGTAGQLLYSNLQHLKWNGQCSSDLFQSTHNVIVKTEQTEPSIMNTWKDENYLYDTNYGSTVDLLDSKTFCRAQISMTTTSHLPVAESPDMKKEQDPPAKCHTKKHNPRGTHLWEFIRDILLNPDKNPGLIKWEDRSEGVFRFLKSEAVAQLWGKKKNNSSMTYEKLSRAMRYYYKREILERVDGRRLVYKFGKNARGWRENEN
# Summary of the method: as §1
# SPI1 = SPI1 (Homo sapiens, UniProt P17947 1-270); conditions: protein: recombinant; tags: N-terminal GST; dsDNA, one strand shown
# Summary of the method: as §1
# SPIB = SPIB (Homo sapiens, UniProt Q01892 1-262); conditions: protein: recombinant; tags: N-terminal GST; dsDNA, one strand shown
# Chain of SPIB (Q01892 whole entry): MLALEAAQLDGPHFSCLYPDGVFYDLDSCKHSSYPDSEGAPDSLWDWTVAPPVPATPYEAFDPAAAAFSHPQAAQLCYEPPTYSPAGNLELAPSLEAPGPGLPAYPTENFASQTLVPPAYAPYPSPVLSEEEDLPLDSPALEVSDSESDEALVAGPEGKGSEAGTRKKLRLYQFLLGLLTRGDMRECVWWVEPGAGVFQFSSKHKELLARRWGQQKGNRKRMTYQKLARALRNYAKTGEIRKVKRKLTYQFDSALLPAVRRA
# Summary of the method: as §1
# ELK3 = target: T6, ELK3 (Homo sapiens, UniProt P41970 1-407); conditions: protein: recombinant; tags: N-terminal GST; dsDNA, one strand shown
# T6 sequence: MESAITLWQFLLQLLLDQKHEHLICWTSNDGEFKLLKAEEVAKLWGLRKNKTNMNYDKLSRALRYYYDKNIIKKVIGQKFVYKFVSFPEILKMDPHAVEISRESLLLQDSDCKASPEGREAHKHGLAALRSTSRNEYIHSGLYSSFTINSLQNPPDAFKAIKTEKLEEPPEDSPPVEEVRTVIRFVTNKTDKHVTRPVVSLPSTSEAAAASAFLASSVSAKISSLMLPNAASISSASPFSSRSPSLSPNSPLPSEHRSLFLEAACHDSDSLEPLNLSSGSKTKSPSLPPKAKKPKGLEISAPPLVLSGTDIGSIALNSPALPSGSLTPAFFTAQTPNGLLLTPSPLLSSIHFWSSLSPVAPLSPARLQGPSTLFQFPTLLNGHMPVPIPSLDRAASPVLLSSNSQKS
# Summary of the method: as §1
# FEV = target: T7, FEV (Homo sapiens, UniProt Q99581 1-238); conditions: protein: recombinant; tags: N-terminal GST; dsDNA, one strand shown
# T7 sequence: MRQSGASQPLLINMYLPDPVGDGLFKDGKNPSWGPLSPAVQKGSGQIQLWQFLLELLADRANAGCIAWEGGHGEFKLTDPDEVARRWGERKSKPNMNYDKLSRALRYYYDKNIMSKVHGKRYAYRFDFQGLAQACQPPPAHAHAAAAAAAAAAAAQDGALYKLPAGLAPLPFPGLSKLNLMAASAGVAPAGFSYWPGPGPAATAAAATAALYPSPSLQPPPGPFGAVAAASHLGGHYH
# Summary of the method: as §1
# ETV5 = ETV5 (Homo sapiens, UniProt P41161 1-510); conditions: protein: recombinant; tags: N-terminal GST; dsDNA, one strand shown
# Chain of ETV5 (P41161 whole entry): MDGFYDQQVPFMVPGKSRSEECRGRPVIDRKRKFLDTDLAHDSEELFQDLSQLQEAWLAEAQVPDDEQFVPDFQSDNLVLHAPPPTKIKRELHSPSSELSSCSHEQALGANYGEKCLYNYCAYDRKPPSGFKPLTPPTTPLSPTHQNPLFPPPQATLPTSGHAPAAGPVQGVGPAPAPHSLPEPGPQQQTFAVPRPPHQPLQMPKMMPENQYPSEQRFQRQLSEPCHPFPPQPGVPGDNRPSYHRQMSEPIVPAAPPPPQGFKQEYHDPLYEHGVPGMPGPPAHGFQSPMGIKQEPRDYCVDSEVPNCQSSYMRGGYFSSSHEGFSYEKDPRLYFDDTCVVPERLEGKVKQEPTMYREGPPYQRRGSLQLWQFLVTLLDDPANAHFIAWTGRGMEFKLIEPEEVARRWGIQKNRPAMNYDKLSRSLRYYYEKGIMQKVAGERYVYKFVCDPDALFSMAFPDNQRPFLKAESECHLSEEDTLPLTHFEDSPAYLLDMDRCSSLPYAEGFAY
# Summary of the method: as §1
# HSF1 = HSF1 (Homo sapiens, UniProt Q00613 1-529); conditions: protein: recombinant; tags: N-terminal GST; chain copies: 3; dsDNA, one strand shown
# Chain of HSF1 (Q00613 whole entry): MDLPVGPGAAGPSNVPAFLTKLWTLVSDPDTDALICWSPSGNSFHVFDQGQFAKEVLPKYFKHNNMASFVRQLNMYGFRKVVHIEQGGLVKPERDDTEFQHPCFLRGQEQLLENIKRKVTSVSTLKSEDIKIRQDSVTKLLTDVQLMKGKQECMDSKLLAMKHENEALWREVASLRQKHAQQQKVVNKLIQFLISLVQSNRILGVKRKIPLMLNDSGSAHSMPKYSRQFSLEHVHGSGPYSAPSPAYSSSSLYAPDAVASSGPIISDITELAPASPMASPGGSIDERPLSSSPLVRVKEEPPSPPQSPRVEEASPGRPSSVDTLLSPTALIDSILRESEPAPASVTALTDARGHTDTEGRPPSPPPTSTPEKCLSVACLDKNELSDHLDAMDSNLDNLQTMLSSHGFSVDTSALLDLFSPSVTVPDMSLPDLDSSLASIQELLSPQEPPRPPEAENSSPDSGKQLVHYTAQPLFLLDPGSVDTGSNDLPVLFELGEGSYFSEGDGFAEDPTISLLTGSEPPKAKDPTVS
# Summary of the method: as §1
# SPIC = target: T8, SPIC (Homo sapiens, UniProt Q8N5J4 1-248); conditions: protein: recombinant; tags: N-terminal GST; dsDNA, one strand shown
# T8 sequence: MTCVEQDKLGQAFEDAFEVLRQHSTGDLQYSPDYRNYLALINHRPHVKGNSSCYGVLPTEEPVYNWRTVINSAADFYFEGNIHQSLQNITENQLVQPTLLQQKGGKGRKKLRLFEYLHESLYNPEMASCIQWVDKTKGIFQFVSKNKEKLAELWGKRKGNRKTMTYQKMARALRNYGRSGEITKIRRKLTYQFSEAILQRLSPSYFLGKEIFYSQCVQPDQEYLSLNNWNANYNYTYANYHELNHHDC
# Summary of the method: as §1
# ELF4 = ELF4 (Homo sapiens, UniProt Q99607 1-663); conditions: protein: recombinant; tags: N-terminal GST; dsDNA, one strand shown
# Chain of ELF4 (Q99607 whole entry): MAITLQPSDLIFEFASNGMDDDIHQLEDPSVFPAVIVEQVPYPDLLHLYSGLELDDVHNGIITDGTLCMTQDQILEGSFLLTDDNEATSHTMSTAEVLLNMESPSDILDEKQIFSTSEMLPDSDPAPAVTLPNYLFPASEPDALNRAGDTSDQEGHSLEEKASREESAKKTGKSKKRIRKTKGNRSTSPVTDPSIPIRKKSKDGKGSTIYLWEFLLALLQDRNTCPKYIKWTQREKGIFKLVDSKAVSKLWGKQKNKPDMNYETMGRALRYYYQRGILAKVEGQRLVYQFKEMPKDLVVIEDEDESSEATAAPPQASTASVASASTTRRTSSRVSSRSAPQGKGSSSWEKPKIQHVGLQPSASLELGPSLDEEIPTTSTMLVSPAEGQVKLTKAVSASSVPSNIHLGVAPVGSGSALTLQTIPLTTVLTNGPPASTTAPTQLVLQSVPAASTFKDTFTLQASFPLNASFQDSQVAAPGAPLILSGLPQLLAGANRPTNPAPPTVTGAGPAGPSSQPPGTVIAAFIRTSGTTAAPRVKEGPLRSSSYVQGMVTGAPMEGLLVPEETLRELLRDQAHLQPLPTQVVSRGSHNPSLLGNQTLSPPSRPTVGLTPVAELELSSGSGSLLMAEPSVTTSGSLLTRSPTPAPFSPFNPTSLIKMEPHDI
# Summary of the method: as §1
# ELK4 = target: T9, ELK4 (Homo sapiens, UniProt P28324-2 1-405); conditions: protein: recombinant; tags: N-terminal GST; dsDNA, one strand shown
# T9 sequence: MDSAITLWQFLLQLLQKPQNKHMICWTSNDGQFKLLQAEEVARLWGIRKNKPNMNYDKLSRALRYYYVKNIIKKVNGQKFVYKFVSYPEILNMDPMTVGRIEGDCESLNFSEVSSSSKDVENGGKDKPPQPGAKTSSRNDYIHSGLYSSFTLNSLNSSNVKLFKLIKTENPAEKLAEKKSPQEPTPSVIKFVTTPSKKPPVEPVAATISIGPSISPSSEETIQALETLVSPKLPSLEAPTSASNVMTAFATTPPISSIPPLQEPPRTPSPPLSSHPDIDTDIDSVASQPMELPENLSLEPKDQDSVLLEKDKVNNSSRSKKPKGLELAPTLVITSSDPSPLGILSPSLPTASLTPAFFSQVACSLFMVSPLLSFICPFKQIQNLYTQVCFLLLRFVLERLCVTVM
# Summary of the method: as §1
# ETV2 = target: T10, ETV2 (Homo sapiens, UniProt O00321 1-342); conditions: protein: recombinant; tags: N-terminal GST; dsDNA, one strand shown
# T10 sequence: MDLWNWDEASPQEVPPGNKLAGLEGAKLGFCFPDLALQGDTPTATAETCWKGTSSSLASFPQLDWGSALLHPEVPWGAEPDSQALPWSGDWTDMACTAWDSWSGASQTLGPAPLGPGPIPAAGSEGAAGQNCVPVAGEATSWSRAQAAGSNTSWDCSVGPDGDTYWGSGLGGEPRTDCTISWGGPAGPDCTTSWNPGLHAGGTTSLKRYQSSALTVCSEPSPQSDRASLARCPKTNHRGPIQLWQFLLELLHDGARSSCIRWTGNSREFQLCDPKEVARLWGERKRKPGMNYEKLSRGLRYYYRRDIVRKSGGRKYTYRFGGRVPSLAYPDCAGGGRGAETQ
# Summary of the method: as §1
# ELF3 = target: T11, ELF3 (Homo sapiens, UniProt P78545 1-371); conditions: protein: recombinant; tags: N-terminal GST; dsDNA, one strand shown
# T11 sequence: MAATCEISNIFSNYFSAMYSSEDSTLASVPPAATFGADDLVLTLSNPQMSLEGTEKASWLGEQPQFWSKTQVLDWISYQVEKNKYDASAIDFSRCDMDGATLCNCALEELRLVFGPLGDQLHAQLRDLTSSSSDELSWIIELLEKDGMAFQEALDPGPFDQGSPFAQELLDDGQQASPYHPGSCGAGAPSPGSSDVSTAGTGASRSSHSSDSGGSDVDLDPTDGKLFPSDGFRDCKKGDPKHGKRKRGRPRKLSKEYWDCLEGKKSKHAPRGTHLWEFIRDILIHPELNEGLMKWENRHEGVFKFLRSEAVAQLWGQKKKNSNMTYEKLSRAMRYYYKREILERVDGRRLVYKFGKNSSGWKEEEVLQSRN
# Summary of the method: as §1
# CRX = CRX (Homo sapiens, UniProt O43186 1-299); conditions: protein: recombinant; tags: N-terminal GST; dsDNA, one strand shown
# Chain of CRX (O43186 whole entry): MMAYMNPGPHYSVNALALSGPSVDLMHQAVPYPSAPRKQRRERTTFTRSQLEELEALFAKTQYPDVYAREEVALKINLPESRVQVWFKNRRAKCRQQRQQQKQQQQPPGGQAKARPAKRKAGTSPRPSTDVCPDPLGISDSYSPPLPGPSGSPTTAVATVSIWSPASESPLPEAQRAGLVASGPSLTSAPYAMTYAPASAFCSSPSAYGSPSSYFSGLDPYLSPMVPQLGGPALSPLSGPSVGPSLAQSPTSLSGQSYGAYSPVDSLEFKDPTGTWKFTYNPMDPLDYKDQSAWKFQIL
# Summary of the method: as §1
# ETV1 = ETV1 (Homo sapiens, UniProt P50549 1-477); conditions: protein: recombinant; tags: N-terminal GST; dsDNA, one strand shown
# Chain of ETV1 (P50549 whole entry): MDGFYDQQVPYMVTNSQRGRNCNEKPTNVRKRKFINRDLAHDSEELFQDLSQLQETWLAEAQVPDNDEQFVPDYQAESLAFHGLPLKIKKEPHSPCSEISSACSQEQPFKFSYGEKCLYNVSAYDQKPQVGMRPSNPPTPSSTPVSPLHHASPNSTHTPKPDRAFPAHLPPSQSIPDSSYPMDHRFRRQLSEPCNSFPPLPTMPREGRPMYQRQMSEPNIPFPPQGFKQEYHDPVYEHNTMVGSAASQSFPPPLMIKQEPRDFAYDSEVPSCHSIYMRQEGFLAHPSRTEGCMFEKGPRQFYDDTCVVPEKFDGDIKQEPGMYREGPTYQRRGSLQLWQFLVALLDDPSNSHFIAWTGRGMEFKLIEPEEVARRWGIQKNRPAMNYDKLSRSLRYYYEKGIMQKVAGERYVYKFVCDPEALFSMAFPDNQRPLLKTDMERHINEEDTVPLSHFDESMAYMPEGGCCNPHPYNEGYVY
# Summary of the method: as §1
sequence,measurement,setting,value
TACGAA,binding signal,FLI1,"1.15 fold enrichment (6-mer frequency, TF over GST control)"
same,binding signal,ELK1,"1.23 fold enrichment (6-mer frequency, TF over GST control)"
same,binding signal,GABPA,"1.3 fold enrichment (6-mer frequency, TF over GST control)"
same,binding signal,ERG,"1.23 fold enrichment (6-mer frequency, TF over GST control)"
same,binding signal,ELF1,"1.28 fold enrichment (6-mer frequency, TF over GST control)"
same,binding signal,EHF,"1.22 fold enrichment (6-mer frequency, TF over GST control)"
same,binding signal,SPI1,"1.15 fold enrichment (6-mer frequency, TF over GST control)"
same,binding signal,SPIB,"1.19 fold enrichment (6-mer frequency, TF over GST control)"
same,binding signal,ELK3,"1.25 fold enrichment (6-mer frequency, TF over GST control)"
same,binding signal,FEV,"1.29 fold enrichment (6-mer frequency, TF over GST control)"
same,binding signal,ETV5,"1.21 fold enrichment (6-mer frequency, TF over GST control)"
same,binding signal,HSF1,"1.38 fold enrichment (6-mer frequency, TF over GST control)"
same,binding signal,SPIC,"1.11 fold enrichment (6-mer frequency, TF over GST control)"
same,binding signal,ELF4,"1.31 fold enrichment (6-mer frequency, TF over GST control)"
same,binding signal,ELK4,"1.23 fold enrichment (6-mer frequency, TF over GST control)"
same,binding signal,ETV2,"1.16 fold enrichment (6-mer frequency, TF over GST control)"
same,binding signal,ELF3,"1.25 fold enrichment (6-mer frequency, TF over GST control)"
same,binding signal,CRX,"1.32 fold enrichment (6-mer frequency, TF over GST control)"
same,binding signal,ETV1,"1.24 fold enrichment (6-mer frequency, TF over GST control)"
